{"source": "PubChem BioAssay AID504329", "about": "(Southern Research Specialized Biocontainment Screening …, 2011)", "note": "“And” between values parts separate entries of the source, which are not always exact repeats. Identical values can stand only once. Out of some 340,000 compounds screened, about 1,000 (0.29%) were called active. Not all results are given here. Entries with a potency or affinity are not part of this list. A number with no mark means an inactive call. No stated cut-off is given here; in the data, inconclusive means inhibition above about 27% without an active follow-up result; inactive means below that.", "data": [{"assay": "H1N1 influenza NS1A inhibitors, functional cell based assay (AID 504329)", "settings": "percent inhibition, at 12.5 µM, active compounds read high", "values": [{"smiles": "Cc1[nH]c(=O)c(C#N)c(C)c1CSc1ncccn1", "inhibition": "-0.63%"}, {"smiles": "S=C(Nc1ccccc1)c1ccccn1", "inhibition": "3.81%"}, {"smiles": "CN(C)c1ccc(NC(=S)c2ccc3ccccc3n2)cc1", "inhibition": "5.3%"}, {"smiles": "Cc1cc(C)c2oc(C(=O)N(Cc3ccccc3)C3CCS(=O)(=O)C3)cc(=O)c2c1", "note": "(configuration not stated)", "inhibition": "-2.06%"}, {"smiles": "CC1(C)SC2c3ccccc3C(=O)N2C1C(=O)O", "note": "(configuration not stated)", "inhibition": "-0.07%"}, {"smiles": "CC1(C)S[C@@H]2[C@H](NC(=O)Cc3ccccc3)C(=O)N2[C@H]1C(=O)O", "inhibition": "-10.5% and 1.49%"}, {"smiles": "CC(C)C[C@H]1COCCS(=O)(=O)N1Cc1cccc(C(F)(F)F)c1", "inhibition": "-20%"}, {"smiles": "O=C(NC1CCCCC1)C1CCN(c2nnnn2-c2ccccc2)CC1", "inhibition": "-1.63%"}, {"smiles": "Cc1ccc(SCC(=O)NCc2ccccc2)cc1", "inhibition": "-3.04%"}, {"smiles": "Cc1ccccc1NC(=O)N(C(C)C)C(C)C", "inhibition": "-12.5%"}, {"smiles": "O=C(Nc1ccccc1NC(=O)NC1CCCCC1)NC1CCCCC1", "inhibition": "14%"}, {"smiles": "Nc1c(NC2CCCCC2)c2ccccc2oc1=O", "inhibition": "4.37%"}, {"smiles": "Cc1nc(NC(=O)c2cc3c(C)nn(-c4ccccc4)c3s2)sc1C(=O)Nc1ccccc1", "inhibition": "0.17%"}, {"smiles": "COc1ccc(N2CC(C(=O)N/N=C/c3ccccc3)CC2=O)cc1", "note": "(configuration not stated)", "inhibition": "-7.3%"}, {"smiles": "CCCCC1(C)OC(=O)C(=Cc2ccc(N(C)C)cc2)C(=O)O1", "note": "(configuration not stated)", "inhibition": "0.99%"}, {"smiles": "COc1ccc2c(c1)c(=O)cc(-c1ccccc1)n2C", "inhibition": "0.17%"}, {"smiles": "CN(C)c1ccc(/C=C2\\SC(=O)N(CC(O)Cn3c4ccccc4c4ccccc43)C2=O)cc1", "note": "(configuration not stated)", "inhibition": "-1.11%"}, {"smiles": "CN(c1ccc(Cl)cc1)c1cc(=O)n(C)c2ccccc12", "inhibition": "3.91%"}, {"smiles": "C[n+]1c(-c2ccccc2)cc2c(=Cc3ccccc3)c3ccccc3n21", "inhibition": "-16.8%"}, {"smiles": "COc1ccc(-c2cc(-c3ccccc3)[n+](C)c(-c3ccccc3)c2)cc1", "inhibition": "-1.4%"}, {"smiles": "CN(C)c1ccc(-c2n(C)c3ccccc3[n+]2C)cc1", "inhibition": "28.5%"}, {"smiles": "CN(C)c1ccc(/C=N/c2cc(-c3ccccc3)nn2-c2ccccc2)cc1", "inhibition": "-1.42%"}, {"smiles": "CC(C)(C)CN1CCNC[C@H]1Cc1cccc2ccccc12", "inhibition": "4.41%"}, {"smiles": "CNCC(O)c1cc(OCc2ccccc2)c(OCc2ccccc2)cc1F", "note": "(configuration not stated)", "inhibition": "2.8%"}, {"smiles": "Cc1cc(Nc2cccc(F)c2)n2c(n1)nc1ccccc12", "inhibition": "-4.78%"}, {"smiles": "CC(Sc1nnc(C2CC2)n1C1CC1)C(=O)c1ccc(F)cc1", "note": "(configuration not stated)", "inhibition": "-11.2%"}, {"smiles": "Clc1cccc(Cl)c1CSc1nnc([C@@H]2CCCN2)o1", "inhibition": "-1.85%"}]}]}
